24 molecules from PubChem BioAssay AID1861 (The Scripps Research Institute Molecular Screening Center, 2009) can be followed below.

Out of some 290,000 compounds screened, about 3,100 (1.1%) were called active. The list comes from a sample in which actives are over-represented; it also holds similar structures and randomly drawn compounds. A number with no mark means an inactive call. Cut-off read from the data, not from the text of the source: active = inhibition above about 16% (passing the limit was not always enough); inactive = the rest.

In this assay the target is Neuropeptides B/W receptor type 1 (Homo sapiens) (UniProt P48145). The experiment in a line: GPR7 receptor antagonists, primary screen, cell-based, fluorescence, single concentration (AID 1861).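 Note: cells stimulated with the agonist NPW; 0% = agonist with vehicle and 100% = vehicle without agonist.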 The note with it: GPR7-expressing cells, fluorescence antagonist assay; at 4.4 µM; stronger effect = higher value.
Neuropeptides B/W receptor type 1 (Homo sapiens), sequence (P48145 whole entry, looked up): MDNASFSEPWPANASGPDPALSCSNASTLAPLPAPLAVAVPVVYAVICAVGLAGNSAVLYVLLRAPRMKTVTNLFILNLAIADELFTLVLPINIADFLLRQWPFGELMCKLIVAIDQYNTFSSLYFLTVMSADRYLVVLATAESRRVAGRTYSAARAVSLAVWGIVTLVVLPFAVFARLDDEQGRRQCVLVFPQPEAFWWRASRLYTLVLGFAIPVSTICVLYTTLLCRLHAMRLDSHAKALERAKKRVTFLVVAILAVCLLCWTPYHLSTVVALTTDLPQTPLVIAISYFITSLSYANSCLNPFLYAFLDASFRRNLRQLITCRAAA
The term inhibition denotes the relative decrease from the control value, in per cent. Regarding `Cc1ccc(C(=O)NCCN2CCOCC2)cc1C`, the inhibition is 3.82%. Turning to `COc1ccc(NC(=O)c2cnc(NS(=O)(=O)c3ccccc3)nc2)cc1`, the inhibition was -10.5%. `O=C(COc1ccc(S(=O)(=O)Nc2cccc(C(F)(F)F)c2)cc1)N1CCOCC1`: the inhibition is 26.6% (active). With `Fc1ccc(-c2ccc(-c3nn4c(-c5ccco5)nnc4s3)o2)cc1`, the inhibition was 29% (active). The result for `CCOc1ccc(-n2c(SCC(=O)Nc3cc(C(=O)O)ccc3Cl)nc3ccccc3c2=O)cc1` reads 2.21%; that for `CCOC(=O)N1CCC(N2Cc3cccc(C(=O)Nc4c(C)cccc4CC)c3C2=O)CC1`, 8.95%. The result for `O=C(NCCNc1ccc([N+](=O)[O-])cc1Cl)c1ccccc1F` reads 33.5% (active). For `CC1C(=O)Nc2ccccc2N1C(=O)c1c(F)cccc1F` (centres undefined), the inhibition is -14.5%. Next, `O=C1CSC(c2ccccc2)N1c1nc(-c2ccc(Cl)cc2Cl)cs1` (centres undefined): -0.11%; `CCOC(=O)C1CN(S(=O)(=O)c2ccc(F)cc2)C1`: -9.92%.

For `COc1ccc(NC(=O)C2C3CCC(O3)C2C(=O)O)cc1OC` (centres undefined), the inhibition is -10.2%. For the molecule `CCN1CCN(c2ccc([N+](=O)[O-])cc2C(=O)c2ccc(Cl)cc2)CC1`, the inhibition is 32.3% (active). Next, `CC(C)c1ccc(C(=O)OC2CCOC2=O)cc1` (centres undefined): -10.7%; `COC(=O)c1c(NC(=O)c2ccc(S(=O)(=O)N3CCOCC3)cc2)sc2c1CCN(C(C)C)C2`: -0.58%; `Cc1c(CCC(=O)N[C@@H](CC(C)C)C(=O)O)c(=O)oc2c(C)c3oc4c(c3cc12)CCCC4`: -11.3%. As to `COC(=O)c1ccccc1NC(=O)CSc1n[nH]c(-c2ccncc2)n1`, the inhibition was -2.88%.

On to `COc1ccc(C(=O)NC2CC2)cc1OC1CCN(Cc2cnn(C)c2)CC1`, for which the inhibition was 0.96%. The result for `COc1ccc(Nc2ncc(F)c(N3CCOCC3)n2)cc1` reads -9.42%; that for `CCOCC(=O)Nc1ncc(S(=O)(=O)c2ccc([N+](=O)[O-])cc2)s1`, 19.5% (active); that for `CCOc1ccc(S(=O)(=O)Nc2ccc(OC)nc2)cc1`, 6.88%. Regarding `CCCCNC(=O)CSc1nc2ccc(NC(=O)CSc3nnc(COc4ccccc4C)n3C)cc2s1`, the inhibition was 8.43%. As for `COc1ccc(/C=C(\C#N)c2c[nH]c3ccccc23)cc1`, the inhibition is 17.2%. The result for `COc1cccc(/C=C(/CC(=O)Nc2ccc(N3CCOCC3)cc2)c2nc3ccccc3s2)c1` reads -6.54%; that for `COC(=O)Cc1ccc(NC(=S)NCc2ccc(Cl)cc2)cc1`, -7.45%.
